From PubChem BioAssay AID430 (Sanford-Burnham Center for Chemical Genomics, 2006) come the findings set out here.

SMILES strings stand for the structures. Screen size: about 63,000 compounds; about 1,100 (1.7%) were called active. The full list was thinned out, with actives kept by preference. Potency and affinity values are given separately. Unmarked numbers belong to inactive results. Rule as the data show it: active = cytotoxicity above about 50%; inactive = the rest.

This assay is described as follows: cytotoxicity in HPDE-C7 cells, cell-based, fluorescence, HTS (AID 430).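 Also: cells exposed to compound for 48 hours before viability readout; 0% = vehicle and 100% = reference cytotoxic drug.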 The following applies: HPDE-C7 pancreatic duct cells viability, at 10 µM, active compounds read high.
For `Cc1ccc(N2CCN(c3ccc(C)cc3)C2c2ccncc2)cc1`, the cytotoxicity was -18.2%.

On to `C=CCn1c(C)cc(C(=O)CSc2nnc(NCc3ccccc3)s2)c1C`, for which the cytotoxicity is 52.9% (active).

Take `COc1ccccc1N1CCN(Cc2cccc(OC)c2OC)CC1`: the cytotoxicity was 3.3%.

As for `CC[C@@H](C)[C@H](NC(=O)OC(C)(C)C)c1nnc(S(=O)(=O)Cc2cc(C)ccc2C)o1`, the cytotoxicity is 58.1% (active).

For the compound `CSC1=NCCN1C(=O)c1cccs1`, the cytotoxicity is 2%.

Regarding `Cc1cc(C)c2nc(-c3ccccn3)cc(C(=O)Nc3cc(C)on3)c2c1`, the cytotoxicity is 6.6%.

Consider `O=C(Cc1ccc(S(=O)(=O)N2CCOCC2)s1)Nc1ccc2c(c1)CCC2`, for which the cytotoxicity was 3.3%.

On to `CCCn1c(=O)c(C(=O)Nc2cnccn2)c(O)c2ccccc21`, for which the cytotoxicity was -11.9%.

For `Cc1nn(C(C)(C)C)c(OC(=O)c2ccc3c(c2)OCO3)c1S(=O)(=O)c1ccccc1`, the cytotoxicity is 60.9% (active).

`CC(=O)Nc1cnc2ccccc2n1`: the cytotoxicity is -6.4%.

`O=C(CSc1nnc(COc2ccc(Cl)cc2)o1)OC1CCCCC1`: the cytotoxicity was -7.9%.

For `O=C(NCCn1cccc1)c1cccc2ccccc12`, the cytotoxicity is 1.3%.

On to `Cc1nc(Nc2nc(-c3ccccc3)cc(=O)[nH]2)nc2ccccc12`, for which the cytotoxicity is 52.3% (active).

Regarding `CCOc1ccc(C2C(C(=O)c3ccco3)=C(O)C(=O)N2Cc2cccnc2)cc1OC` (stereo unspecified), the cytotoxicity is 7.1%.

Regarding `CCCn1c(SCC(=O)Nc2nnc(CC)s2)nnc1-c1ccco1`, the cytotoxicity is -5%.

On to `CCOC(=O)c1ccc(NC(=O)CCc2nc(-c3ccccc3Cl)no2)cc1`, for which the cytotoxicity is 74.8% (active).

As to `CC(C)COC(=O)C(C#N)c1nc2ccccc2nc1N1CCN(Cc2ccccc2)CC1` (stereo unspecified), the cytotoxicity was -14%.

Consider `O=C(c1ccco1)N1CCN(C(=O)c2cccc3c2C(=O)N(C2CCCCC2)C3)CC1`, for which the cytotoxicity is -10%.

Turning to `COc1ccc(CCN(Cc2nc3ccccc3c(=O)[nH]2)C(=O)c2ccco2)cc1OC`, the cytotoxicity was -3%.

Take `Cc1nc2c3c4c(sc3n3c(SCC(=O)NCc5ccco5)nnc3n2n1)COC(C)(C)C4`: the cytotoxicity was -6.3%.

As for `Cc1noc(C)c1S(=O)(=O)Nc1ccc(C(=O)N2CCN(c3ccc(Cl)cc3)CC2)cc1`, the cytotoxicity was -12.9%.

Turning to `O=C(Nc1cccc(C(F)(F)F)c1)C1CCCN(S(=O)(=O)c2cnc[nH]2)C1` (stereo unspecified), the cytotoxicity was -7.5%.

In the case of `CC(=O)Nc1ccc(NC(=O)Oc2ccccc2)cc1`, the cytotoxicity is -2%.

For `Nc1nonc1-c1nc2ccccc2n1CC(=O)NC1CCCC1`, the cytotoxicity is 0%.

Turning to `Cc1ccc2c(c1)-c1c(ssc1=S)C(C)(C)N2C(=O)CSc1nncn1C`, the cytotoxicity was -1.2%.

On to `O=S(=O)(NCCC1=CCCCC1)c1cccc2nsnc12`, for which the cytotoxicity is -4.7%.

On to `CC(=O)C1=C(C)N=c2s/c(=C/c3ccc4c(c3)OCO4)c(=O)n2C1c1ccc(N(C)C)cc1` (stereo unspecified), for which the cytotoxicity was -3.5%.

On to `COc1ccc2[nH]c(=O)c(CN(C3CCCCC3)C(c3nnnn3Cc3ccco3)C(C)C)cc2c1` (stereo unspecified), for which the cytotoxicity is 21.5%.

With `Cc1cc(C)n(CC(=O)n2c3c(c4ccccc42)CCCC3)n1`, the cytotoxicity is -18.6%.

Turning to `CCC(C)[C@@H](NC(=O)OC(C)(C)C)c1nnc(S(=O)(=O)Cc2cccc(C)c2)o1` (stereo partly specified), the cytotoxicity was 5.7%.

Regarding `COc1ccc(-c2cc(C(=O)Nc3cc(C)n(Cc4ccc(Cl)cc4)n3)no2)cc1OC`, the cytotoxicity is 6.9%.

Turning to `COc1cc2c(C#N)c(N3CCOCC3)nc(N)c2c(N)n1`, the cytotoxicity was 37.5%.

On to `COc1ccccc1-c1cc(C(=O)Nc2cc(C)on2)no1`, for which the cytotoxicity is -2.8%.

As to `Cc1ccccc1NC(=O)c1c(F)c(F)c(F)c(F)c1F`, the cytotoxicity was -10.5%.

For the compound `Cc1ccccc1Cn1ccc(NC(=O)c2cnn3c(C(F)(F)F)cc(-c4ccco4)nc23)n1`, the cytotoxicity was 37.2%.

Turning to `O=C(Nc1ccc(Cl)cn1)c1cccnc1`, the cytotoxicity is 13%.

On to `NC1=NC(c2ccc(F)cc2)n2c(nc3ccccc32)N1` (stereo unspecified), for which the cytotoxicity was -3.6%.

For the compound `CCOC(=O)CC(=O)CSc1nc2sc(C)cc2c(=O)n1Cc1ccco1`, the cytotoxicity is -13.3%.

As for `COCCNc1ncnc2c1cnn2Cc1ccc(Cl)cc1`, the cytotoxicity is 31.2%.

As to `COc1ccc(Nc2nc(-c3sc(N)nc3C)cs2)cc1`, the cytotoxicity was 46.6%.

Regarding `Cc1ccc(S(=O)(=O)N(C)c2nonc2C)cc1`, the cytotoxicity is 9.7%.

For the compound `C=C(C)COc1ccc(-c2ncncc2Oc2ccc(OC)cc2)c(O)c1`, the cytotoxicity is 1.9%.

`CC1CC(C)CN(S(=O)(=O)c2ccc(C(=O)Nc3nnc(-c4cccs4)o3)cc2)C1` (stereo unspecified): the cytotoxicity is 69.8% (active).

For `Cc1ccc(C(=O)Nc2ncc(Cc3ccccc3)s2)o1`, the cytotoxicity was 31.4%.

With `Cc1nc(C)c(-c2csc(NCc3ccco3)n2)s1`, the cytotoxicity was -21.6%.

Consider `COC(=O)c1ccc(Oc2ccc3nnc(C)n3n2)cc1`, for which the cytotoxicity was -7.1%.

Regarding `CCOC(=O)c1ccccc1NC(=O)Cn1c(-c2nonc2N)nc2ccccc21`, the cytotoxicity was 67.8% (active).

Regarding `Cc1nn(-c2ccccc2)c(N2CCCC2)c1/C=N/n1cnc2scc(-c3ccccc3)c2c1=O`, the cytotoxicity was 24.5%.

With `CNC(=O)CCn1nc(-c2ccc(Cl)cc2)c2ccccc2c1=O`, the cytotoxicity is 10.8%.

As for `O=C(c1ccco1)c1nnn(Cc2ccccc2)c1-c1ccccc1`, the cytotoxicity was -7.7%.

For the compound `CCSc1nnc(NC(=O)CSc2nccn2-c2cc(C)cc(C)c2)s1`, the cytotoxicity was -2.2%.

With `CCC(=O)Nc1cc(C(=O)NCC2CCCN2CC)c(OC)cc1N(C)C` (stereo unspecified), the cytotoxicity was -2.6%.

With `[O-][n+]1onc2c1CCc1nnc(-c3ccccc3)cc1-2`, the cytotoxicity is 5.5%.

In the case of `Cn1cc(/C=N/n2cnc3scc(-c4ccc(Cl)cc4)c3c2=O)c2ccccc21`, the cytotoxicity is 89.3% (active).

With `CC(=O)Oc1cccc2c1C(=O)c1c(OC(C)=O)cc(C(=O)O)cc1C2=O`, the cytotoxicity was 25.5%.

`COc1cccc(C2=Nn3c(nnc3-c3ccccc3O)SC2)c1`: the cytotoxicity is -36.1%.

Take `O=C(CCn1c(=O)oc2ccccc21)N1CCN(c2ccccc2Cl)CC1`: the cytotoxicity is 56.7% (active).

Turning to `CCOC(=O)/C=C1\NC(C)(C)Cc2cc(OC)c(O)cc21`, the cytotoxicity is 1.4%.

Regarding `CC(=O)C1=C(C)NC(SCC(=O)c2ccccc2)=C(C#N)C1CC(C)C` (stereo unspecified), the cytotoxicity was 8.5%.

For the compound `CCCCn1c(NC(=O)CC)c(C#N)c2nc3ccccc3nc21`, the cytotoxicity was 10%.

As to `CCN(CC)S(=O)(=O)c1ccc(NC(=O)CSc2nnc(-c3ccc(F)cc3)o2)cc1`, the cytotoxicity was -7.7%.

Turning to `O=C(c1cc(-c2ccncc2)nc2ccccc12)N1CCN(c2ccccn2)CC1`, the cytotoxicity was 56.1% (active).

With `CCOC(=O)Cc1nnc(NC(=O)CSc2nnc3c4ccccc4n(C(C)C)c3n2)s1`, the cytotoxicity was -15%.

As to `COC(=O)c1ccccc1NC(=O)c1nc2nc(C)cc(C)n2n1`, the cytotoxicity is 8.9%.

`COc1ccc(N2CCN(C(=O)c3ccc(-n4nc(C)cc4C)cc3)CC2)cc1`: the cytotoxicity is -4.7%.

Turning to `COC(=O)c1c(-c2ccc(F)cc2)noc1N`, the cytotoxicity is -23.1%.

Regarding `COc1cc(Cl)ccc1S(=O)(=O)n1nc(C)cc1C`, the cytotoxicity is 7.8%.

For the compound `CCOC(=O)c1[nH]c2c(c1C)C(=O)CC(c1ccco1)C2` (stereo unspecified), the cytotoxicity is 70.2% (active).

Regarding `CCN(CCCNC(=O)Cn1ncc2c(=O)oc3ccccc3c21)c1cccc(C)c1`, the cytotoxicity is 55.1% (active).

For the compound `c1ccc(-c2nn3c(Cn4nnc5ccccc54)nnc3s2)nc1`, the cytotoxicity is -48.7%.

Take `C=CCn1c(N)c(C(=O)OCCC)c2nc3ccccc3nc21`: the cytotoxicity was 5.2%.

For `Cc1cc(C)n(S(=O)(=O)c2ccc3ccccc3c2)n1`, the cytotoxicity was 28.5%.

For `COc1ccc(CN(C(=O)c2ccccc2OC)C2CCS(=O)(=O)C2)cc1` (stereo unspecified), the cytotoxicity was -0.4%.

On to `COC(=O)c1ccc(CSc2ncnc3c2nnn3-c2ccc(OC)cc2)o1`, for which the cytotoxicity is -1%.

Regarding `CC1=CC(C)(C)N2C(=O)C3(C(C#N)=C(N)Oc4cc(O)ccc43)c3cccc1c32` (stereo unspecified), the cytotoxicity was 68.4% (active).

For the compound `O=C(Nc1ccc(Cl)cc1)N1CCN(c2ccc3nnc(-c4ccc(F)cc4)n3n2)CC1`, the cytotoxicity was 69.6% (active).

For `Fc1ccc(Br)cc1C1C=C(c2cccnc2)Nc2ncnn21` (stereo unspecified), the cytotoxicity was 16.3%.

Turning to `COc1ccc(C2C3=C(Nc4ncnn42)c2ccccc2CCC3)cc1` (stereo unspecified), the cytotoxicity is -20.3%.

Turning to `Cc1cc(C)n(S(=O)(=O)Cc2ccccc2)n1`, the cytotoxicity was -8.3%.

For the compound `Cc1ccc(-n2c(SCC(N)=O)nnc2-c2cccnc2)c(C)c1`, the cytotoxicity was -1.8%.

For the compound `COc1ccc(CNc2oc(COc3ccccc3)nc2C#N)cc1`, the cytotoxicity is 0.5%.

Take `O=S(=O)(c1ccc(Br)cc1)N1CCn2c(nc3ccccc32)C1`: the cytotoxicity was 1.5%.

In the case of `COc1cccc(-c2noc(CCC(=O)Nc3cccnc3)n2)c1`, the cytotoxicity is 2%.

As for `Cc1cc(C)cc(N2CCCn3c2nc2c3c(=O)n(CCN3CCOCC3)c(=O)n2C)c1`, the cytotoxicity was -6.7%.

Take `CCOC(=O)c1c(C)noc1CP(=O)(c1ccccc1)c1ccccc1`: the cytotoxicity was 4.8%.

As to `Oc1cccc2ccc(Nc3ccccn3)nc12`, the cytotoxicity was 119% (active).

Turning to `Cc1noc(C)c1S(=O)(=O)NC1CCN(Cc2ccccc2)CC1`, the cytotoxicity is 1.4%.

On to `COc1ccc(-c2noc(C3CCCN(C(=O)c4cccs4)C3)n2)cc1` (stereo unspecified), for which the cytotoxicity is -9%.

For the compound `N#Cc1cc(Oc2cccc3cccnc23)c(-n2nnc3ccccc32)cc1C#N`, the cytotoxicity was 63.7% (active).

Take `CCOc1ccc(N(CC(=O)NC(C)(C)C)S(=O)(=O)c2c(C)noc2C)cc1`: the cytotoxicity is -7.4%.

Turning to `Cc1cccc(-c2nc(CS(=O)CC(=O)NCCCSC3CCCCC3)c(C)o2)c1` (stereo unspecified), the cytotoxicity is 56.1% (active).

In the case of `Cc1cc(C)c2c(=O)n(CC(=O)NCCCN3CCOCC3)sc2n1`, the cytotoxicity is 6.4%.

Turning to `COC(=O)c1sc(NC(=O)c2ccco2)nc1C`, the cytotoxicity was -3.5%.

As for `Cc1ccc(-c2nnc3n2N=C(c2ccccc2)CS3)cc1`, the cytotoxicity was -4.2%.

For `O=C(c1cc(-c2ccccc2)nc2ccccc12)N1CCN(c2ccccn2)CC1`, the cytotoxicity is 17.1%.

`O=C(CCNC(=O)Cn1ccc2ccccc2c1=O)NCCCN1CCN(c2ccccc2F)CC1`: the cytotoxicity is -10.7%.

As to `CN(C)C(=O)c1nc(C#N)c(N(C)C)o1`, the cytotoxicity was 8.3%.

On to `CCOc1cc(C2c3c(n[nH]c3C)C(=O)N2c2ccc(Br)cc2)ccc1O` (stereo unspecified), for which the cytotoxicity is 15.4%.

For `CCOC(=O)c1[nH]c(C)c(C(=O)Nc2cc(OC)ccc2OC)c1C`, the cytotoxicity is 43.5%.

Take `COc1ccc(OC)c(C2NC(=O)NC(C)=C2C(=O)Nc2ccc(C)cc2C)c1` (stereo unspecified): the cytotoxicity is -13.3%.

With `O=C(CCCOc1ccc(Cl)cc1Cl)N1CCN(c2ccccn2)CC1`, the cytotoxicity is 3.1%.
